# Compound activity as filed in PubChem BioAssay.
# Shown are actives, neighbours in structure and some others; about 3.4% of the full set was active somewhere.
# sPLA2-III inh – Blocks human group III sPLA2 activity; Q9NZ20; QFRET BODIPY PC-A2 liposome hydrolysis, fluorescence; inhibition, % at 12.2 µM; 370,000 tested, 0.56% active;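 active = inhibition above mean plus 3 SD of compounds lying within the high and low control bounds, cut at about 19% in these data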;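 also: 0% = median of test compound wells and 100% = no enzyme DMSO wells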
# ADAM17 inh – inhibitors of human ADAM17 | P78536 | recombinant ADAM17, EDANS/DABCYL FRET peptide cleavage | inhibition, % at 6.95 µM | 370,000 tested, 0.83% active | AID 720648;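 active = inhibition above the mean of compounds lying between control limits plus 3 SD, set per campaign, cut at about 8.5% in these data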;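 also: 0% = DMSO-only wells as the low control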
# ADAM10 inh – inhibits human ADAM10; O14672; recombinant ADAM10, EDANS/DABCYL FRET peptide cleavage, 3 h; inhibition, % at 7 µM; 370,000 tested, 0.62% active; AID 720582;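 active = inhibition above a per-campaign cutoff equal to the mean of compounds falling between control-based bounds plus 3 SD, cut at about 20% in these data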;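 also: 0% = DMSO wells while the 100% control is not disclosed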
# proKLK7 act – activators of human kallikrein-7 zymogen; purified proKLK7, EDANS-DABCYL substrate fluorescence; 100% is mature enzyme control, 0% vehicle; P49862; activation, % at 7 µM; 370,000 tested, 0.9% active; AID 652039;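 active = activation above the mean of all tested compounds plus 3 SD, computed per campaign excluding outliers beyond control limits, cut at about 13% in these data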
# PLC-beta3 inh – blocks human PLC-beta3 enzyme activity; Q01970; Purified PLC-beta3, fluorogenic substrate, fluorescence; inhibition, % at 12.2 µM; 370,000 tested, 0.18% active; in the data active = inhibition above about 11%;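 also: 0% = median of compound wells on plate and 100% = full blocker control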
# Target sequence (Q01970 whole entry, looked up): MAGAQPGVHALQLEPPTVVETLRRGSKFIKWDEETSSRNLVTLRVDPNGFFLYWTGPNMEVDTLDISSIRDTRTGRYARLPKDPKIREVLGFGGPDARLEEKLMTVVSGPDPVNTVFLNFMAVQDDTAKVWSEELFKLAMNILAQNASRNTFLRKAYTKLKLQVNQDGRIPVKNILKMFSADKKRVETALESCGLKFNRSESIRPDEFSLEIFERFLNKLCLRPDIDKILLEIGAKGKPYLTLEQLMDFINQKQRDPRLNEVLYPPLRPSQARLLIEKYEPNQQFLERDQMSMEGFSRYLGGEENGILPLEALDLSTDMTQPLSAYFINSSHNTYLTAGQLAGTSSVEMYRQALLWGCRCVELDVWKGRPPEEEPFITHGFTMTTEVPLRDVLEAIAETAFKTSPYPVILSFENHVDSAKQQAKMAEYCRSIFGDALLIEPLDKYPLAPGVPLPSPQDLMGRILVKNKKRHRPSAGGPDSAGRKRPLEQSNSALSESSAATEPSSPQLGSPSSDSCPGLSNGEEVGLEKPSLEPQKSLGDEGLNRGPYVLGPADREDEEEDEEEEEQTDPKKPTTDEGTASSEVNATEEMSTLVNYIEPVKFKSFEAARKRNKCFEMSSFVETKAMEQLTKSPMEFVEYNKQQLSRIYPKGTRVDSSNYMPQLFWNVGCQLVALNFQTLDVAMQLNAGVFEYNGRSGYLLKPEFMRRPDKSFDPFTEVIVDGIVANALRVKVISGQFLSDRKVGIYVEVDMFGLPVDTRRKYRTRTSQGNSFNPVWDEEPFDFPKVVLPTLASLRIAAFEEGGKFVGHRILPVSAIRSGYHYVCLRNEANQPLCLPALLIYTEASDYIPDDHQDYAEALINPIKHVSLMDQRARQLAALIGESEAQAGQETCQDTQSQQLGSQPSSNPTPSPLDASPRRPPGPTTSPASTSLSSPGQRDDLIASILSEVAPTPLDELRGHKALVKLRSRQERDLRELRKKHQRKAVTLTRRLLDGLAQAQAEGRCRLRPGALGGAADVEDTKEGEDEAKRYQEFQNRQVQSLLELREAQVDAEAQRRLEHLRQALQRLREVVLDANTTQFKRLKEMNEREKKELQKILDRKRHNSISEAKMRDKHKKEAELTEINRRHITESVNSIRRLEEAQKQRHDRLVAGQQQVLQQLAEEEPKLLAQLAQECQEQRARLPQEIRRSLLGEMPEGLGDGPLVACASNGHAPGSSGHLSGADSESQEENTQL
# PLCg1 inh – PLC-gamma1 (human) inhibition, primary screen; P19174; purified PLC-gamma1, fluorogenic substrate, fluorescence; inhibition, % at 12.2 µM; 370,000 tested, 0.84% active; AID 720700; in the data active = inhibition above about 9.5%
# ADAM10 ctr – counter-screen for ADAM17 exosite inhibitors: inhibitors of human ADAM10 | 2,900 tested, 47% active | inhibition, % at 6.95 µM | recombinant ADAM10, EDANS/DABCYL FRET peptide cleavage, 3 h | shares compounds with ADAM17 inh | AID 743256;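 active = mean inhibition over the triplicate runs exceeds the activity threshold set in the earlier primary screen, cut at about 20% in these data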;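 also: 0% = DMSO wells and 100% = marimastat wells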
# ADAM17 confirm – confirmation of inhibitors of human ADAM17 | shares compounds with ADAM17 inh | recombinant ADAM17, EDANS/DABCYL QFRET peptide cleavage | AID 743257 | 2,900 tested, 65% active | inhibition, % at 6.95 µM;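 active = mean inhibition across replicates above the hit cutoff set in the primary screen, cut at about 8.5% in these data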;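 also: 0% = DMSO wells and 100% = marimastat wells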
# Numbers without * were called inactive; i = inactive; . = not tested or not shown.
SMILES,sPLA2-III inh,ADAM17 inh,ADAM10 inh,proKLK7 act,PLC-beta3 inh,PLCg1 inh,ADAM10 ctr,ADAM17 confirm
CCCCn1nc2cc(C(=O)NCc3ccco3)ccc2c1OCC,-4.7,-166.3,i,5.5,-451.1,-291.9,.,.
CCCN(CCC)Cc1cc(=O)oc2ccccc12,6.1,-4.5,-21.7,0.2,-4.2,0.0,.,.
Cc1ccc(C)c(N2N=C(C(=O)Nc3cccc(S(=O)(=O)N4CCCCC4)c3)CCC2=O)c1,-16.4,13.3*,11.7,-0.9,-0.5,4.2,9.1,6.2
Cc1ccc(S(=O)(=O)Nc2cc(=O)[nH]c(SCc3ccc(Cl)cc3)n2)cc1,-35.1,12.1*,15.6,0.4,-4.0,-2.5,19.9*,16.6*
Cc1ccc(-c2nc(SCC(=O)Nc3cc(S(=O)(=O)N4CCCCC4)ccc3Cl)n[nH]2)cc1,-43.4,14.3*,19.1,0.3,-2.4,5.5,32.1*,13.9*
CC(C)Oc1ccc(CNC(=O)c2ccc3c(c2)N(C)CCS3)cc1,-2.6,-456.4,i,-21.9,i,i,.,.
COCCCNC(=O)c1cc2c(-c3cccc(OC)c3)nn(C)c2s1,2.5,-124.7,-332.9,2.2,-194.7,-142.1,.,.
COc1ccc(OC)c(/C=C2\SC(=S)N(C(C(=O)O)c3ccccc3)C2=O)c1 (stereo unspecified),-6.5,-10.5,-21.6,-0.2,-121.8,-94.7,.,.
COc1ccc(OC)c(-c2csc(NC(=O)Cc3ccc(F)cc3)n2)c1,-15.0,8.6*,9.8,0.1,-1.1,2.6,31.9*,15.7*
COc1ccc(-c2csc(NC(=O)COc3ccc(N(C)S(=O)(=O)c4ccc(C)cc4)cc3)n2)cc1,-12.8,9.9*,10.7,0.2,3.0,3.9,11.7,8.5
O=C(Cn1c(=O)sc2ccccc21)Nc1ccc(S(=O)(=O)N2CCCCC2)cc1,-28.7,8.8*,10.9,0.1,4.3,5.3,29.9*,16.8*
O=C(CCC(=O)Nc1ccccc1Cl)NNC(=O)Nc1cccc([N+](=O)[O-])c1,-11.8,-2.2,3.0,-0.6,-6.3,-0.4,.,.
O=C1CCCCC1C(Nc1ccc(Cl)cc1)c1ccccc1 (stereo unspecified),-1.9,10.6*,18.0,-0.2,5.0,8.8,13.6,13.2*
CC(=O)c1c(C)n(CC(=O)NCc2ccco2)c2ccccc12,0.5,-6.4,-8.6,0.1,-6.6,-0.5,.,.
Cc1cc(C)c(C#N)c(SCC(=O)Nc2cccc(S(=O)(=O)N3CCCC3)c2)n1,3.3,-11.4,-20.2,-0.5,-46.3,-19.4,.,.
O=C(Cn1nc(-c2ccccc2F)ccc1=O)Nc1ccc(S(=O)(=O)N2CCCCCC2)cc1,-11.8,1.1,6.4,0.5,-51.1,5.1,.,.
Cc1cc(N/N=C/c2ccccc2Cl)nc(NCc2ccccc2)n1,-23.1,10.7*,19.4,0.6,-0.3,-6.1,0.7,6.2
O=S(=O)(NCCc1ccc(F)cc1)c1cc(C(F)(F)F)ccc1Br,-0.6,9.9*,18.5,0.6,4.1,3.3,22.1*,11.4*
Cc1ccc(S(=O)(=O)NN2C(=O)c3ccccc3NC2c2ccco2)cc1 (stereo unspecified),1.6,-22.1,-66.4,4.7,-44.8,-34.8,.,.
NC(=O)C1CCN(c2nc3c(S(=O)(=O)c4ccccc4)nnn3c3ccccc23)CC1,-4.8,12.8*,-1.5,0.1,-17.3,0.0,-8.1,2.2
CCC(=O)N1CCc2cc(Br)cc(S(=O)(=O)N(C)c3ccc(OC)cc3OC)c21,-9.9,10.5*,16.3,0.1,-0.3,6.3,7.1,-0.4
COCCCNCCOCCSc1ccc(Cl)cc1,0.7,-0.3,-1.4,0.6,1.4,-2.2,.,.
Cn1ccc2cc(S(=O)(=O)N3CCN(S(=O)(=O)c4c(F)cccc4F)CC3)ccc21,-0.9,-2.4,1.9,.,0.2,0.3,.,.
Cc1cc(C)c(OCC(=O)NCC2COc3ccccc3O2)c(C)c1 (stereo unspecified),-16.1,14.6*,11.0,-0.5,1.1,3.6,9.4,5.0
O=C1C(=O)N(Cc2cccnc2)C(c2cccc(Br)c2)/C1=C(/O)c1ccc2c(c1)OCO2 (stereo unspecified),-3.7,-1.2,-4.2,0.3,-7.9,-4.0,.,.
SMILES,sPLA2-III inh,ADAM17 inh,ADAM10 inh,proKLK7 act,PLC-beta3 inh,PLCg1 inh,ADAM10 ctr,ADAM17 confirm
O=C(Nc1cccc(C(F)(F)F)c1)C1(c2ccccc2)CC1,5.2,-2.6,5.1,0.2,-1.0,-1.7,.,.
C[C@@H]1CNCCN1c1ccc(N2CCN(Cc3ccccc3)[C@@H](C)C2)c(C#N)c1,9.8,-7.9,-36.6,1.6,-124.7,-98.5,.,.
COc1ccc(C=NCC2OCCc3ccccc32)cc1OC (stereo unspecified),7.2,-5.0,-2.0,-0.5,-1.9,1.9,.,.
COc1ccccc1N1CCN(C(=S)Nc2ccccc2)CC1,4.8,-1.5,2.3,-0.4,-6.1,-1.2,.,.
CC(=O)c1ccc([N+](=O)[O-])c(CS(=O)(=O)c2ccc(Cl)cc2)c1,-3.1,-0.6,0.8,0.3,-2.5,2.5,.,.
CS/C(=C\[N+](=O)[O-])Nc1ccc(F)cc1,-6.4,12.7*,11.9,-0.2,8.2,5.7,6.7,3.0
CC(C)Oc1ccc(C2CC(=O)N(c3cccc(Br)c3)C2=O)cc1 (stereo unspecified),-18.1,-3.4,-4.8,0.5,-6.0,0.0,.,.
Cc1cc2cc(CN(CCCO)S(=O)(=O)c3cccc4nsnc34)c(=O)[nH]c2cc1C,-20.6,10.2*,13.1,-0.1,-25.3,-2.3,-1.9,5.2
CC(=O)Nc1ccc2nc(NC(=O)c3cccs3)sc2c1,-3.3,-3.2,-8.3,0.8,-105.9,-76.5,.,.
CCC(C)NS(=O)(=O)c1ccc(S(=O)(=O)N(CCc2ccc(OC)c(OC)c2)Cc2cccs2)cc1 (stereo unspecified),-31.4,8.9*,17.4,0.8,-2.4,0.6,38.2*,15.7*
Cc1ccc(S(=O)(=O)N2CCCCC2)cc1NC(=O)CNc1ccc(C(F)(F)F)cc1,-9.0,9.4*,17.5,0.1,0.4,3.5,16.5,11.5*
COC(=O)C1CN(Cc2ccc(F)cc2)CCS(=O)(=O)N1Cc1cn(Cc2ccc(C)cc2)nn1 (stereo unspecified),-3.6,0.2,-1.0,0.3,4.8,1.7,.,.
CCO[C@@H]1OC(C(=O)N2CCN(Cc3ccccc3)CC2)=C[C@H](c2ccc(Br)cc2)[C@H]1CCCO,-46.7,10.2*,18.8,0.1,-11.4,5.8,4.4,7.4
